Screening results as filed in PubChem BioAssay.
In the library only some 12% were active in any assay of this set; here they are far more common.
G9a block – blocks human histone lysine methyltransferase G9a; Q96KQ7; G9a H3K9 monomethylation, AlphaScreen, 2 h; Potency, µM (series often up to 102 µM), without a hit: at the highest dose activity, negative = inhibition, actives largely listed as inhibitors; 350,000 compounds, 8.8% hits; further: on the % scale 0 is the no-effect control and ±100 the full control effect; nearly all actives have a fitted effect of over 75% in size
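Chemiluminescent proximity detection of H3K9 monomethylation, read after 10 min bead incubation in the dark. Reaction: 20 nM G9a, 500 nM biotin-H3K9 peptide, 20 uM SAM cofactor, 2 h, room temperature, following 15 min enzyme-compound preincubation.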
Sfp inh – inhibitors of Bacillus subtilis Sfp phosphopantetheinyl transferase | Q9F4F7 | Biochemical Sfp PPTase activity, qHTS | Potency, µM, for inactives: largest response in the series, negative = inhibition, hits mostly inhibitors | 310,000 compounds, 3.5% hits;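 further: the enzyme is Sfp with the accession as filed and its product quenches rhodamine fluorescence; 0% = enzyme reaction without inhibitor and -100% = no enzyme wells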
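After 15 min at room temperature with compound, 15 nM Sfp received 5 uM rhodamine-CoA plus 12.5 uM BHQ-2-ybbR (50 mM Hepes pH 7.6, 10 mM MgCl2). Rate came from the fluorescence difference over 30 min, ex 525/em 598 nm.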
BAZ2B inh – inhibitors of human BAZ2B bromodomain. Potency, µM (series often up to 114 µM), for the others: top-dose activity change, negative = inhibition, most hits filed as inhibitors. AlphaScreen BAZ2B-H3K14Ac peptide displacement. AID 504333. 360,000 compounds, 4.4% hits. Q9UIF8; further: on the % scale 0 is the no-effect control and ±100 the full control effect; nearly all actives have a fitted effect of over 60% in size
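AlphaScreen luminescence quantifies BAZ2B engagement of H3K14Ac peptide; the protein and biotinylated peptide are both at 50 nM final, buffer PBS pH 7.4 with 0.01% Tween-20, all steps at room temperature.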
PLK1 PBD inh – inhibitors of human PLK1 polo-box domain binding. P53350. Plk1 PBD binding of FITC phosphopeptide, fluorescence polarization. Potency, µM, inactives show max response, negative = inhibition, actives largely listed as inhibitors. 360,000 compounds, 2.8% hits. AID 720504; further: series mostly up to about 57 µM; on the % scale 0 is the no-effect control and ±100 the full control effect; nearly all actives have a fitted effect of over 65% in size
Target sequence (P53350 whole entry, looked up, the tested form may be a part): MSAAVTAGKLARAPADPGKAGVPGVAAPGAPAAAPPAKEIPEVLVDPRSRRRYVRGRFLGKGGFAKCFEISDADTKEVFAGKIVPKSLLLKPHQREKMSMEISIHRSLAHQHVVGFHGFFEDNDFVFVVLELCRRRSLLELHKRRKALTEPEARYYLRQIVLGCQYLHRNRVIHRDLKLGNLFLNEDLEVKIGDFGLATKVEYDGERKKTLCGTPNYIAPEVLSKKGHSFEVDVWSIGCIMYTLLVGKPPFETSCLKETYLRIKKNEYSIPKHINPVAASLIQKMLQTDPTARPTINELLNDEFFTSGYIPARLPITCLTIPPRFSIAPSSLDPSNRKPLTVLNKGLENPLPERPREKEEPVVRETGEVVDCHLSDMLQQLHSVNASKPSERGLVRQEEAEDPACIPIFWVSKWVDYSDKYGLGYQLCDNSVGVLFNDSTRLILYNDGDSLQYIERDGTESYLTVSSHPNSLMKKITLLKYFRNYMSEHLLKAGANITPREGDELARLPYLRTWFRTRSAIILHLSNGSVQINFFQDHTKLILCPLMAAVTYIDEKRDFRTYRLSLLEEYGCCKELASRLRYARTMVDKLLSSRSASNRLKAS
HP1b chromo inh – inhibitors of HP1-beta chromodomain binding to methylated histone tails; P83916; AlphaScreen HP1-beta / biotin-H3K9me3 peptide binding; Potency, µM (top dose mostly 114 µM), without a hit: at the highest dose activity change, negative = inhibition, usual class: inhibitors; 390,000 compounds, 0.56% hits; AID 540317; further: nearly all actives have a fitted effect of over 70% in size
Target sequence (P83916 whole entry, looked up): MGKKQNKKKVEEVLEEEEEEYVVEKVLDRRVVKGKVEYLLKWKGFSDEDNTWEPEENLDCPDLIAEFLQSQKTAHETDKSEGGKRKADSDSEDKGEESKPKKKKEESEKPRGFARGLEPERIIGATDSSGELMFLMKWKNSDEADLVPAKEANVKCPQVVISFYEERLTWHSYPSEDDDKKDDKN
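Compound inhibition of the preformed complex between 50 nM HP1-beta and 50 nM biotinylated H3K9me3 peptide was read by AlphaScreen. Buffer was PBS pH 7.4 with 0.01% Tween-20. Incubations ran 30 min at room temperature, with 10 ug/mL donor/acceptor beads.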
JMJD2A Tudor inh – inhibitors of human JMJD2A Tudor domain | O75164 | Potency, µM (highest dose often 114 µM), for the others: at the top dose activity change, negative = inhibition, hits mostly inhibitors | AID 504339 | 390,000 compounds, 4.4% hits | AlphaScreen JMJD2A-Tudor / H3K4me3 peptide binding; further: on the % scale 0 is the no-effect control and ±100 the full control effect; nearly all actives have a fitted effect of over 50% in size
An asterisk follows results filed as active; ! = not active in a repeat; [ ] = another dose, or the depositor's remark. The call rests on the fitted dose curve; in most records, active means well fitted curve in the direction sought with a large enough effect; inconclusive means small, poorly fitted or top-dose-only effect, or another doubt; inactive means no such curve, though single readings can be large; an effect the other way counts as inactive or inconclusive. Potency means the concentration at half of the fitted maximal effect.

How did O=C(O)c1ccc(-c2ccccc2Cl)o1 do in these assays?
G9a block: inconclusive; Sfp inh: -6.8%; BAZ2B inh: -31.9%; PLK1 PBD inh: -9.7%; HP1b chromo inh: 27.0%; JMJD2A Tudor inh: -23.9%

What do the screens show for `CCC(C)NC(=O)c1cc2c(Cl)nc3ccc(C)cc3c2s1` (stereo not drawn)?
G9a block: 5.6%[59 µM]; BAZ2B inh: -2.0%; HP1b chromo inh: 32.4%; JMJD2A Tudor inh: -5.3%

How did O=C(CCCCl)NC(=S)Nc1ccc(N2CCOCC2)cc1 do in these assays?
Sfp inh: inconclusive; BAZ2B inh: -15.7%; PLK1 PBD inh: -3.9%; HP1b chromo inh: 18.8%; JMJD2A Tudor inh: -18.9%

Results for CC1CCCC(NC(=O)CN(C)CC(=O)Nc2ccc(F)cc2)C1C (stereo not drawn) ?
G9a block: -1.6%[0.501 µM]; BAZ2B inh: 6.5%; PLK1 PBD inh: 3.8%; HP1b chromo inh: 40.3%; JMJD2A Tudor inh: 0.3%

What do the screens show for `CN1CN(C)C(c2ccncc2)=C1c1ccncc1`?
G9a block: 39.8µM*; Sfp inh: -10.6%; BAZ2B inh: -8.6%; PLK1 PBD inh: -1.1%; HP1b chromo inh: 21.7%; JMJD2A Tudor inh: -7.0%

How did COc1ccc(C(CNC(=O)C(Cc2ccccc2)NC(N)=O)N(C)C)cc1 (stereo not drawn) do in these assays?
G9a block: 39.8µM*; Sfp inh: 6.8%; BAZ2B inh: -14.6%; PLK1 PBD inh: -12.7%; HP1b chromo inh: 27.6%; JMJD2A Tudor inh: -9.7%

Results for O=C(O)C(CCc1ccccc1)N1CCOCC1 (stereo not drawn) ?
PLK1 PBD inh: 5.1%

What do the screens show for `O=C(Nc1ccc(CSc2ccccc2)cc1)c1ccco1`?
G9a block: 18.4%; Sfp inh: 17.8%; BAZ2B inh: -11.1%; PLK1 PBD inh: 2.2%; HP1b chromo inh: 18.1%; JMJD2A Tudor inh: 6.7%

Results for O=C(N/N=C/c1cccc2nccnc12)c1ccncc1 ?
G9a block: 16.8%; Sfp inh: inconclusive; BAZ2B inh: 17.8µM*; PLK1 PBD inh: -2.4%; HP1b chromo inh: 37.5%; JMJD2A Tudor inh: 56.2µM*

Results for O=C(CN(CC1CCCO1)C(=O)CNS(=O)(=O)c1ccccc1)NCCc1ccccc1 (stereo not drawn) ?
G9a block: 20.1%; Sfp inh: 7.8%; BAZ2B inh: 9.8%; PLK1 PBD inh: -8.1%; HP1b chromo inh: 9.1%; JMJD2A Tudor inh: -17.3%

How did O=C(Nc1ccc(N2CCCCC2)c(Cl)c1)c1ccc(N2CCOCC2)c([N+](=O)[O-])c1 do in these assays?
G9a block: -10.9%[0.501 µM]; Sfp inh: 5.5%; BAZ2B inh: 6.0%; PLK1 PBD inh: -11.0%; HP1b chromo inh: -30.5%; JMJD2A Tudor inh: inconclusive

How did CCC(Sc1ncnc2sc(C)c(C)c12)C(=O)OC (stereo not drawn) do in these assays?
G9a block: 2µM*; Sfp inh: -0.1%; BAZ2B inh: inconclusive; PLK1 PBD inh: -26.0%; HP1b chromo inh: 64.7%; JMJD2A Tudor inh: -19.7%

Results for COc1ccc(S(=O)(=O)N2CCC(C(=O)N3CCc4ccccc4C3)CC2)cc1 ?
G9a block: -0.7%; Sfp inh: -17.7%; BAZ2B inh: -6.1%; PLK1 PBD inh: -0.7%; HP1b chromo inh: 29.9%; JMJD2A Tudor inh: -7.7%

What do the screens show for `Cc1nc2ccc(Br)cc2c(=O)n1Cc1cccs1`?
PLK1 PBD inh: 1.0%; HP1b chromo inh: 57.7%; JMJD2A Tudor inh: -1.7%

Results for N#Cc1c(NC(=O)c2cc(-n3cnnc3)ccc2Cl)sc2c1CCCC2 ?
G9a block: 11.2µM*; Sfp inh: 13.9%; BAZ2B inh: -25.9%; PLK1 PBD inh: -18.8%; HP1b chromo inh: 0.2%; JMJD2A Tudor inh: -31.5%

How did CCC(C)(C)C(=O)Nc1ncc(S(=O)(=O)c2ccc([N+](=O)[O-])cc2)s1 do in these assays?
G9a block: 50.1µM*; Sfp inh: -6.1%; BAZ2B inh: inconclusive; PLK1 PBD inh: -18.5%; HP1b chromo inh: -20.4%; JMJD2A Tudor inh: -35.1%

How did COc1ccc(-n2c(O)c(/C=N/n3cnnc3)c3ccccc3c2=O)cc1 do in these assays?
G9a block: 50.1µM*; Sfp inh: 4.6%; BAZ2B inh: 56.2µM*; PLK1 PBD inh: -7.1%; HP1b chromo inh: 14.7%; JMJD2A Tudor inh: 44.7µM*

What do the screens show for `Cc1cccc(C(=O)NNC(=O)CSc2nnc(C3CC3)n2C)c1`?
G9a block: -2.2%; Sfp inh: 10.5%; BAZ2B inh: -10.3%; PLK1 PBD inh: -16.2%; HP1b chromo inh: 11.0%; JMJD2A Tudor inh: -1.4%

How did Cc1ccc2ccc3c(c2n1)NS(=O)(=O)c1ccc(C(F)(F)F)cc1-3 do in these assays?
HP1b chromo inh: 17.3%; JMJD2A Tudor inh: -24.0%

Results for O=C(COc1ccc([N+](=O)[O-])cc1)Nc1cc(S(=O)(=O)N2CCCCC2)ccc1N1CCCCC1 ?
G9a block: 1.78µM*; BAZ2B inh: -37.6%; PLK1 PBD inh: -10.4%; HP1b chromo inh: -15.7%; JMJD2A Tudor inh: 20µM*

Results for CCC(C)NC(=O)CSc1c2c(nc3ccccc13)CCCC2 (stereo not drawn) ?
G9a block: 3.6%; Sfp inh: 8.3%; BAZ2B inh: 10.5%; PLK1 PBD inh: 16.8µM*; HP1b chromo inh: 6.3%; JMJD2A Tudor inh: -13.4%

What do the screens show for `C/C(=N\NC(=O)c1nnn(-c2nonc2N)c1C(C)C)c1cc(C)sc1C`?
G9a block: 26.0%; Sfp inh: 1.6%; BAZ2B inh: -19.7%[57.1 µM]; PLK1 PBD inh: -10.1%; HP1b chromo inh: 12.9%[57 µM]; JMJD2A Tudor inh: -12.9%

How did Cc1ccc(NC(=O)CSc2cn[nH]n2)cc1 do in these assays?
G9a block: 50.1µM*; Sfp inh: 16.5%; BAZ2B inh: 3.2%; PLK1 PBD inh: -3.5%; HP1b chromo inh: 36.6%; JMJD2A Tudor inh: -11.0%

What do the screens show for `CCOC(=O)c1cnc2c(cnn2CC)c1NN=C(C)C`?
G9a block: 29.9µM*; Sfp inh: 44.7µM*!

How did C(=N\Nc1ccc(-n2ccnc2)nn1)/c1ccccc1 do in these assays?
G9a block: -2.7%[59 µM]; Sfp inh: 89.1µM*; BAZ2B inh: inconclusive; PLK1 PBD inh: 0.4%; HP1b chromo inh: 33.8%; JMJD2A Tudor inh: -4.7%

Results for CC(C)c1ccc(N(CC(=O)O)S(=O)(=O)c2cccnc2)cc1 ?
G9a block: -5.3%; Sfp inh: 6.7%; BAZ2B inh: 8.6%; PLK1 PBD inh: 26.7µM*; HP1b chromo inh: 4.7%; JMJD2A Tudor inh: 89.1µM*

Results for COc1cccc(/C=N/Nc2nc(C)cc(=O)[nH]2)c1OC ?
G9a block: 13.7%; Sfp inh: 56.2µM*; BAZ2B inh: -35.7%; PLK1 PBD inh: -8.4%; HP1b chromo inh: 38.0%; JMJD2A Tudor inh: -28.2%

What do the screens show for `CCOc1ccc(CC(=NCCc2ccccc2)C2=C(O)CC(C)(C)CC2=O)cc1OCC`?
G9a block: 70.8µM*; Sfp inh: 4.1%; BAZ2B inh: -3.8%; PLK1 PBD inh: -8.8%; HP1b chromo inh: 34.0%; JMJD2A Tudor inh: -12.9%
